Measurements from PubChem BioAssay (EPA / NIEHS).
The source made the active and inactive calls. How the source made its calls: active means hit-call score of the fitted dose curve at least 0.9, where 1 is the maximum; inactive means score below 0.9.

Columns and labels:
[1] = biological target: CCAAT/enhancer-binding protein beta (Homo sapiens) (UniProt P17676); assay: ATG_C_EBP_CIS: Attagene CIS-FACTORIAL HepG2 Assay for human CCAAT/Enhancer Binding Protein (C/EBP) beta (AID 2282927); conditions: HepG2 Attagene cis-factorial transcription factor reporter; actives raise or lower the signal
Chain of CCAAT/enhancer-binding protein beta (Homo sapiens) (P17676 whole entry, looked up): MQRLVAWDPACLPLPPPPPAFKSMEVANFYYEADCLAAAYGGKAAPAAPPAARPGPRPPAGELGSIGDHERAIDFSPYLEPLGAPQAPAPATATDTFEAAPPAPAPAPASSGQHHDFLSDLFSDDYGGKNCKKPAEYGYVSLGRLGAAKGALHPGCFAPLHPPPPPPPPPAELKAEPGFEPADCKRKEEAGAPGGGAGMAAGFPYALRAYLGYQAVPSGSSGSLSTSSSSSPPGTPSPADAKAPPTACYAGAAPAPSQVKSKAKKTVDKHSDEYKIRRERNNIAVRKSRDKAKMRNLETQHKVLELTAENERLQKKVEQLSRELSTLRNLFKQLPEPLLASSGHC
In short: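 Endogenous transcription factor activity in human liver HepG2 cells is inferred from induction of a CEBPB-linked reporter mRNA. Exposure lasts 24 h; activity is fitted in both directions relative to DMSO.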

[2] = ATG_CMV_CIS: Attagene CIS-FACTORIAL HepG2 Assay for human CMV (Internal Marker) (AID 2282928); conditions: HepG2 CMV promoter reporter, transcription factor profiling; actives raise or lower the signal;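 further: endpoint acts as a background internal control marker rather than a target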
In short: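 Reporter transcripts from transfected HepG2 cells are isolated after 24 h of chemical dosing, reverse-transcribed and amplified. Fragments labeled with 6-FAM are cut with HpaI and quantified by capillary electrophoresis; DMSO defines baseline.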

[3] = ATG_AP_1_CIS: Attagene CIS-FACTORIAL HepG2 Assay for human Activator Protein 1 (AP-1) (AID 2282931); conditions: HepG2 Attagene cis-factorial AP-1 reporter mRNA; actives raise or lower the signal
In short: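 Readout is reporter transcript level from endogenous transcription factor activity, quantified by RT-PCR with fluorescent primer extension and capillary electrophoresis. Transiently transfected HepG2 cells, 24 h exposure. Curves fitted both directions versus DMSO.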

[4] = ATG_AP_2_CIS: Attagene CIS-FACTORIAL HepG2 Assay for human Activator Protein 2 (AP-2) (AID 2282932); conditions: HepG2 AP-2 cis-reporter, Attagene transcription factor profiling; actives raise or lower the signal
In short: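 Transiently transfected HepG2 cells are exposed to chemical for 24 h. Reporter transcripts are then measured as fluorescence following RT-PCR and capillary separation, and gain- or loss-of-signal is fitted relative to DMSO.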

[5] = ATG_BRE_CIS: Attagene CIS-FACTORIAL HepG2 Assay for human Bone Morphogenetic Protein (BMP) Response Element (BRE) (AID 2282933); conditions: HepG2 BMP response element reporter, Attagene transcription factor profiling; actives raise or lower the signal
In short: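 Gain- or loss-of-signal was derived by bidirectional fitting against DMSO controls. The signal came from reporter mRNA, measured by RT-PCR and capillary electrophoresis, in HepG2 cells transiently carrying multiple reporter units and dosed for 24 h.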

[6] = ATG_E_Box_CIS: Attagene CIS-FACTORIAL HepG2 Assay for human Enhancer Box (E-box) (AID 2282936); conditions: HepG2 E-box cis-reporter transcription, actives raise or lower the signal
In short: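 Fluorescent reporter fragments separated by capillary electrophoresis gave the signal; mRNA came from HepG2 cells transfected with cis-element reporters and treated 24 h. Curves fitted bidirectionally relative to DMSO controls.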

[7] = ATG_M_61_CIS: Attagene CIS-FACTORIAL HepG2 Assay for M61 Transcription Factor (Internal Marker) (AID 2282937); conditions: HepG2 Attagene CIS-FACTORIAL M61 internal marker reporter; actives raise or lower the signal
In short: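 Readout is reporter mRNA by RT-PCR, fluorescent primer extension and capillary electrophoresis, with gain or loss fitted relative to DMSO. Transfected HepG2 cells carrying endogenous-TF-driven cis reporters were exposed to chemicals for 24 hours.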

[8] = ATG_EGR_CIS: Attagene CIS-FACTORIAL HepG2 Assay for human Early Growth Response 1 (EGR1) (AID 2282938); conditions: HepG2 Attagene CIS-FACTORIAL EGR reporter mRNA; actives raise or lower the signal
In short: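 After 24 h compound exposure, RNA from reporter-transfected HepG2 cells was reverse-transcribed, PCR-amplified, fluorescently labelled and resolved by capillary electrophoresis. EGR1 reporter transcript changes, up or down, were fitted against DMSO, reflecting endogenous transcription-factor activity.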

[9] = ATG_Ets_CIS: Attagene CIS-FACTORIAL HepG2 Assay for human Erythroblast Transformation Specific (ETS) (AID 2282941); conditions: HepG2 ETS cis-reporter transcription, actives raise or lower the signal
In short: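 Bidirectional fit versus DMSO of reporter mRNA signal, detected by RT-PCR and capillary electrophoresis in HepG2 cells transiently transfected with cis-element reporters and dosed 24 h.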

[10] = ATG_FoxO_CIS: Attagene CIS-FACTORIAL HepG2 Assay for human Forkhead box O (FoxO) (AID 2282943); conditions: HepG2 Attagene cis-reporter, FoxO element, mRNA; actives raise or lower the signal
In short: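 HepG2, transient MRTU transfection (cis element, endogenous TFs). Dose 24 h. TriZol RNA → oligo(dT) RT → PCR → 6-FAM primer extension → HpaI cut → CE. Gain/loss vs DMSO.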

[11] = ATG_GATA_CIS: Attagene CIS-FACTORIAL HepG2 Assay for human GATA Binding Protein (AID 2282944); conditions: HepG2 GATA cis-element reporter, Attagene multiplex mRNA; actives raise or lower the signal
In short: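 DMSO serves as negative control and baseline for bidirectional fitting of reporter mRNA changes. HepG2 cells bearing transiently transfected cis-promoter reporters were exposed 24 h; transcripts detected via RT-PCR and capillary electrophoresis.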

[12] = ATG_ISRE_CIS: Attagene CIS-FACTORIAL HepG2 Assay for human Interferon Regulatory Factor 1 (IRF1) binding to an Interferon-Stimulated Response Element (ISRE) (AID 2282948); conditions: HepG2 ISRE cis-reporter (Attagene), mRNA transcription readout; actives raise or lower the signal
In short: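 Uses HepG2 liver cells transfected with cis-regulated reporters and measures mRNA 24 h post-dosing through RT-PCR, primer-extension labelling and capillary electrophoresis, with DMSO as negative control.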

[13] = ATG_M_06_CIS: Attagene CIS-FACTORIAL HepG2 Assay for M06 Transcription Factor (Internal Marker) (AID 2282950); conditions: HepG2 Attagene CIS-FACTORIAL M06 internal marker reporter; actives raise or lower the signal
In short: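 Fluorescence-labelled RT-PCR products from cis-promoter reporter units, cut with HpaI and resolved by capillary electrophoresis, give the signal. Cells are human HepG2, dosed for 24 h. Serves as background control, fitted relative to DMSO.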

[14] = ATG_MRE_CIS: Attagene CIS-FACTORIAL HepG2 Assay for human Metal Responsive Element (MRE) (AID 2282954); conditions: HepG2 MRE cis-reporter transcription, Attagene multiplex; actives raise or lower the signal
In short: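 Multiplexed cis-reporter assay in human HepG2 liver cells, 24 h incubation with test chemical. Reporter transcripts measured by RT-PCR and capillary electrophoresis; values from bidirectional curve fitting versus DMSO.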

[15] = biological target: Paired box protein Pax-6 (Homo sapiens) (UniProt P26367); assay: ATG_Pax6_CIS: Attagene CIS-FACTORIAL HepG2 Assay for human Paired Box 6 (PAX6) (AID 2282956); conditions: HepG2 CIS-FACTORIAL PAX6 reporter transcription, RNA readout; actives raise or lower the signal
Chain of Paired box protein Pax-6 (Homo sapiens) (P26367 whole entry, looked up): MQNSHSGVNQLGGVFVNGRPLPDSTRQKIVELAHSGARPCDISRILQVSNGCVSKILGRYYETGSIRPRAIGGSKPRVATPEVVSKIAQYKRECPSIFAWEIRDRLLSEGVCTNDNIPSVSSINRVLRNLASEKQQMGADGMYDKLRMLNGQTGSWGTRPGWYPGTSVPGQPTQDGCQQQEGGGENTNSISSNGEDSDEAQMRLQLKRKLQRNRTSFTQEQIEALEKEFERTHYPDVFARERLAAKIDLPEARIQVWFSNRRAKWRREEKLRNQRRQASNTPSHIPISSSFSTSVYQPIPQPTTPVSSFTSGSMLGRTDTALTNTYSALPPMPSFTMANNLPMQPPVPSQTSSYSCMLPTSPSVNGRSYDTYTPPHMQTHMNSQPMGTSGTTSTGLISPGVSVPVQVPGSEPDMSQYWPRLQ
In short: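 DMSO-referenced bidirectional fits of reporter mRNA fluorescence; HepG2 with transient cis-promoter MRTUs, 24 h post-dose, RT-PCR plus capillary electrophoresis detection.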

[16] = biological target: Transcription factor Sp1 (Homo sapiens) (UniProt P08047); assay: ATG_Sp1_CIS: Attagene CIS-FACTORIAL HepG2 Assay for human Specificity Protein 1 (Sp1) (AID 2282961); conditions: HepG2 Sp1 cis-reporter transcription, actives raise or lower the signal
Chain of Transcription factor Sp1 (Homo sapiens) (P08047 whole entry, looked up): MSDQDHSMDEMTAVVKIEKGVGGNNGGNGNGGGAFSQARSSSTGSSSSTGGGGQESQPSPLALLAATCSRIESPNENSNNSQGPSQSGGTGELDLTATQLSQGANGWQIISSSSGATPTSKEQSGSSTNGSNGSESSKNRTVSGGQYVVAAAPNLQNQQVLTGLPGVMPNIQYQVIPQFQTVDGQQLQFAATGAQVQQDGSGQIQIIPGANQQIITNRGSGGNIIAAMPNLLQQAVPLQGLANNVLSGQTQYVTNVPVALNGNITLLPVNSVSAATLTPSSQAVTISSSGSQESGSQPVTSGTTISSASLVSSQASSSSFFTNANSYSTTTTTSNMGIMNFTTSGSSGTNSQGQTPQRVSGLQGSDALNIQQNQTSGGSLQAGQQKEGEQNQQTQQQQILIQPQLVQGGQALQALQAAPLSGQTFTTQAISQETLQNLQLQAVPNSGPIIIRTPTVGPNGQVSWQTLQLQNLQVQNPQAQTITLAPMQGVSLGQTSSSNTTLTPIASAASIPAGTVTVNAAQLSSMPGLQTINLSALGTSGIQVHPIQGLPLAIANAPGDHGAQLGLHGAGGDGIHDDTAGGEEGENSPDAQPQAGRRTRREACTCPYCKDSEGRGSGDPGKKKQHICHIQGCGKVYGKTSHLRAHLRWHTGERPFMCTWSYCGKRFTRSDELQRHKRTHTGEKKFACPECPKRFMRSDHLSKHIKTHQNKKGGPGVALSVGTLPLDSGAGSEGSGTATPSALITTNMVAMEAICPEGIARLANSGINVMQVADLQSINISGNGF
In short: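 Read-out is reporter transcript level, measured by RT-PCR and fluorescent capillary electrophoresis after 24 h chemical treatment. System: transiently transfected HepG2 cells reporting endogenous transcription factor activity; gain or loss fitted against DMSO baseline.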

[17] = ATG_SREBP_CIS: Attagene CIS-FACTORIAL HepG2 Assay for human Sterol Regulatory Element Binding (SREBP) (AID 2282962); conditions: HepG2 Attagene cis-factorial SREBP reporter, mRNA; actives raise or lower the signal
In short: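 In this cis-format assay, HepG2 liver cells express reporters controlled by promoter elements responsive to native transcription factors. Exposure lasts 24 h; reporter mRNA fluorescence from capillary electrophoresis gives the signal, fitted bidirectionally against DMSO.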

[18] = biological target: Signal transducer and activator of transcription 3 (Homo sapiens) (UniProt P40763); assay: ATG_STAT3_CIS: Attagene CIS-FACTORIAL HepG2 Assay for human Signal Transducer and Activator of Transcription 3 (STAT3) (AID 2282963); conditions: HepG2, Attagene cis-factorial STAT3 reporter transcription; actives raise or lower the signal
Chain of Signal transducer and activator of transcription 3 (Homo sapiens) (P40763 whole entry, looked up): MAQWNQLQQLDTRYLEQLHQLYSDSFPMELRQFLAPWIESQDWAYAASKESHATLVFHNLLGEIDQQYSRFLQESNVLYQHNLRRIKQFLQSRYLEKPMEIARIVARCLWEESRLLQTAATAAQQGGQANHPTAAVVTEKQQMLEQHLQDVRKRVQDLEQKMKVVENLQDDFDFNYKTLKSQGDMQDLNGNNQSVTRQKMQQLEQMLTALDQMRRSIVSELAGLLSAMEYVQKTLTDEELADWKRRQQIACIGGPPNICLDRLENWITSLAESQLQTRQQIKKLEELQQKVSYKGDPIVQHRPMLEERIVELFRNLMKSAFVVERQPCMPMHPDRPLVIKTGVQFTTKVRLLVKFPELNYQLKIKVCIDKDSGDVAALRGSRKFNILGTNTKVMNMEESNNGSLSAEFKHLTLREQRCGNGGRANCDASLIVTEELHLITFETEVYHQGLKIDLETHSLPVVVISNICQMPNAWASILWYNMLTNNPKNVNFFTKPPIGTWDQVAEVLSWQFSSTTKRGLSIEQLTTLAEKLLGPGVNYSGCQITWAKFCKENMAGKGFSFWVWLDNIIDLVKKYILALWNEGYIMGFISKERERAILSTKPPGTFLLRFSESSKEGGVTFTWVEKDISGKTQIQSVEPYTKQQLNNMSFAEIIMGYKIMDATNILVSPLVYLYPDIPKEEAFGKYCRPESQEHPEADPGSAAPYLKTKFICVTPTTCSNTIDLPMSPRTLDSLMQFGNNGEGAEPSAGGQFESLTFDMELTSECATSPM
In short: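 Cis-factorial format: endogenous transcription factors in HepG2 drive transfected reporter units. After 24 h treatment, reporter RNA was reverse-transcribed, amplified, FAM-labelled and HpaI-digested before CE analysis; activity scored in both directions against DMSO.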

[19] = ATG_TAL_CIS: Attagene CIS-FACTORIAL HepG2 Assay for human TAL Basal Promoter (AID 2282966); conditions: HepG2 Attagene cis-factorial TAL promoter reporter; actives raise or lower the signal;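 further: background control endpoint measuring basal TAL promoter reporter mRNA not a specific factor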
In short: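 Transiently transfected HepG2 (cis-regulated reporter units), 24 h treatment, mRNA read by fluorescent CE after RT-PCR; bidirectional fit, DMSO baseline.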

[20] = biological target: X-box-binding protein 1 (Homo sapiens) (UniProt P17861); assay: ATG_Xbp1_CIS: Attagene CIS-FACTORIAL HepG2 Assay for human X-box Binding Protein 1 (XBP1) (AID 2282972); conditions: HepG2 XBP1 cis-element reporter, Attagene multiplex; actives raise or lower the signal
Chain of X-box-binding protein 1 (Homo sapiens) (P17861 whole entry, looked up): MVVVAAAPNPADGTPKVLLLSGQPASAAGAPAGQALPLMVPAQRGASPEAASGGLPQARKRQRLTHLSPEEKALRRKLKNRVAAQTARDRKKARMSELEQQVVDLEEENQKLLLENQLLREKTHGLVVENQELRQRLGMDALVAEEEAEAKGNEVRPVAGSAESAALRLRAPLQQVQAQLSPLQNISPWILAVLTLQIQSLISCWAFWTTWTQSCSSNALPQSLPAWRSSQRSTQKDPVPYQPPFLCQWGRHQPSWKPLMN
In short: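 Changes in reporter transcript abundance, read by RT-PCR and capillary electrophoresis, reflect endogenous transcription factor activity. Transfected HepG2 cells received compound for 24 hours; DMSO defined baseline for bidirectional analysis.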

Measured: AC50

CCCCCCCCCCCCCCCCCC[N+](C)(C)C
inactive: [2] | [3] | [5] | [7] | [8] | [12] | [13] | [16] | [20]
active: [1] 41.1 µM | [4] 38.6 µM | [6] 6.9 µM | [9] 16.7 µM | [10] 42 µM | [11] 38.7 µM | [14] 40.1 µM | [15] 5.86 µM | [17] 6.46 µM | [18] 44 µM | [19] 39.2 µM

Cc1ccnc(N)c1
inactive: [1] | [2] | [3] | [4] | [5] | [6] | [7] | [8] | [9] | [10] | [11] | [12] | [13] | [14] | [15] | [16] | [17] | [18] | [19] | [20]

CCCCNC(N)=O
inactive: [1] | [2] | [3] | [4] | [5] | [6] | [7] | [8] | [9] | [10] | [11] | [12] | [13] | [14] | [15] | [16] | [17] | [18] | [19] | [20]

CCCCCCC1CCCC(=O)O1 (stereo not given)
inactive: [1] | [2] | [3] | [4] | [5] | [7] | [8] | [9] | [10] | [11] | [12] | [13] | [14] | [15] | [16] | [17] | [18] | [19] | [20]
active: [6] 75.2 µM

CCC(=O)OCc1ccc(OC)cc1
inactive: [1] | [2] | [3] | [4] | [5] | [6] | [7] | [8] | [9] | [10] | [11] | [12] | [13] | [14] | [15] | [16] | [17] | [18] | [19] | [20]

CCc1cc(C(N)=S)ccn1
inactive: [1] | [2] | [3] | [4] | [5] | [6] | [7] | [8] | [9] | [10] | [11] | [12] | [13] | [14] | [15] | [16] | [17] | [18] | [19] | [20]
